Records with an inconclusive call do not appear. The source made the active and inactive calls. Calls come from the whole dose curve; as a rule, active = well fitted cell-killing curve with a large enough effect; inconclusive = small, poorly fitted or top-dose-only effect; inactive = flat fitted curve, though single readings scatter.
Test: HepG2 cells viability qHTS for Zika virus inhibitors (AID 1347168)
Conditions: Zika counter-screen; series mostly up to 45.9 µM
Text: Avindra Nath, Ph.D., National Institute of Neurological Disorders and Stroke (NINDS), Bethesda, MD
Radhakrishnan Padmanabhan, Ph.D., Georgetown University (GU), Washington D.C.
Zika Virus causes congenital defects, including microcephaly and is associated with Guillain-Barre syndrome, eningoencephalitis and myelitis in infected adult. […] Using a target-based approach, we hope to establish a screening paradigm to uncover novel, cell-active NS2B-NS3 protease (Zika Virus) specific inhibitors from NCATS' collection of small molecules using qHTS.
Four assay panel was created to identify potential Zika Virus inhibitors. Namely, (1) GU unlinked NS2B-NS3 AMC tagged protease qHTS, (2) GU unlinked NS2B-NS3 Rhodamine tagged protease qHTS, (3) NINDS linked NS2B-NS3 AMC tagged protease qHTS, (4) NINDS linked NS2B-NS3 Rhodamine tagged protease qHTS. Identified inhibitors were screened against the Vero and HepG2 cell viability assays using CellTiter Glo to exclude cytotoxic compounds.
Early Translation Branch (ETB)
National Center for Advancing Translational Sciences (NCATS), Rockville, MD
National Institute of Health (NIH), Bethesda, Maryland
Vero and HepG2 Cell Viability Assay:
Vero and HepG2 cell cytotoxicity were determined using a luminescent readout with CellTiter Glo reagent (Promega, Madison, WI), which is based on measuring the ATP content within cells. Briefly, 4 microL of Vero or HepG2 cells at 2.5 x 10^5 cells/mL in DMEM containing 4% FBS were dispensed into 1536-well solid bottom tissue treated white plate using a Multidrop Combi dispenser (Thermo Scientific). Plates were incubated at 37 degrees C, 95% humidity, and 5% CO2 overnight to allow for cell attachment. Compounds were dissolved in DMSO at different concentrations and transferred via pintool (Wako Automation), for a final concentration of 0.029 µM - 57 microM. Plates were again incubated for 24 to 48 hours, followed by a 2 microL addition of CellTiter Glo. Finally, plates were incubated for 30 minutes at 37 degrees C and 5% CO2 before being read on a ViewLux (Perkin Elmer) for luminescence.

Compound | outcome
Cc1noc(-c2ccc(-c3ccc(CC(=O)O)cc3)cc2)c1NC(=O)O[C@H](C)c1ccccc1Cl | inactive
O=C(Nc1ccc(-c2ccc(Cl)c(Cl)c2)cc1)C1=C(O)c2ccccc2S(=O)(=O)N1 | inactive
CCCCCCCOc1cc2c(cc1/C(C)=C/c1ccc(C(=O)O)cc1)C(C)(C)CCS2(=O)=O | inactive
O=C(O)c1ccc(N2C(=O)/C(=C/c3ccc(-c4ccc([N+](=O)[O-])cc4)o3)C=C2c2ccccc2)cc1 | inactive
O=C(O)c1ccc(S(=O)(=O)N(Cc2ccc(OC(F)(F)F)cc2)c2ncc(C(F)(F)F)cc2Cl)cc1 | inactive
CC(C)C[C@H](C(=O)O)c1cc(-c2ccc(C(F)(F)F)cc2)cc(-c2ccc(C(F)(F)F)cc2)c1 | inactive
CCCCCc1ccc(/C=C/C(=O)Nc2cc(Cl)ccc2C(=O)O)cc1 | inactive
CC#C[C@@H](CC(=O)O)c1ccc(OCc2cccc(-c3ccc(C(F)(F)F)cc3)c2)cc1 | inactive
CC#C[C@@H](CC(=O)O)c1ccc(OCc2ccc(CN3CCC4(C=Cc5ccccc54)CC3)s2)cc1 | inactive
N#Cc1ccc(N2N=C3c4ccc(C(=O)O)cc4CC[C@@H]3[C@@H]2C2CCCC2)cc1Cl | inactive
CC(O)(C(=O)O)C1CCC2(C)C1CCC1(C)C2CCC2C3(C)CCC(O)C(C)(COC4OC(CO)C(O)C(O)C4O)C3CCC21C (stereo not drawn) | inactive
COc1ccc(-c2ccccc2)cc1NS(=O)(=O)c1cc(Cl)cc(Cl)c1O | inactive
CCC(CC)(NC(=O)C(C)C)C(=O)N[C@@H](CCCN=C(N)N)C(=O)NC1(C(=O)NC(c2ccc(F)cc2)c2ccc(F)cc2)CCCC1 | inactive
CC(C)(C)Sc1c(CC(C)(C)C(=O)O)n(Cc2ccc(Cl)cc2)c2ccc(OCc3ccc4ccccc4n3)cc12 | inactive
O=C(O)c1cccc(-c2ccc(-c3cn(C(=O)N4CCCCC4Cc4ccccc4)nn3)cc2)c1 (stereo not drawn) | inactive
O=C(O)c1cc(N(Cc2ccc(C3CCCCC3)cc2)C(=O)c2ccc(Oc3ccccc3)cc2)ccc1O | inactive
O=S(=O)(Nc1cc(Cl)c(Oc2cnc3ccccc3c2)c(Cl)c1)c1ccc(Cl)cc1Cl | inactive
Cc1cc(C)c2c(c1)C(N(Cc1cc(C(F)(F)F)cc(C(F)(F)F)c1)c1nnn(C)n1)CCCN2CC1CCC(C(=O)O)CC1 (stereo not drawn) | inactive
